From paper PMC7862700, “An all-to-all approach to the identification of sequence-specific readers for epigenetic DNA modifications on cytosine” come the findings set out here.

Holding throughout (assay): DAPPL (digital affinity profiling via proximity ligation, sequencing); 10 mM Tris-HCl pH 7.5, 50 mM NaCl, 1 mM DTT, 4% glycerol, room temperature, 30 min; GST-TFs on glutathione beads, 16-mer random dsDNA library, 0.1% formaldehyde crosslink after washing; high values mean tight binding
For one assay, the target named is T1, FEV (Homo sapiens, UniProt Q99581 1-238).
T1 sequence: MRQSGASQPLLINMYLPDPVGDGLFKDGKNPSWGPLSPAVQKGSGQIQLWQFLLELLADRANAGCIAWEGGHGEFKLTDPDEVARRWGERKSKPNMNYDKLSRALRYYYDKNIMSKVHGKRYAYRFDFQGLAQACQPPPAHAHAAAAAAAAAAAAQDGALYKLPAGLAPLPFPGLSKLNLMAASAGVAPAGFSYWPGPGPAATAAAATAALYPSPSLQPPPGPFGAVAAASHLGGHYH
As to conditions: protein: recombinant; tags: N-terminal GST; dsDNA, one strand shown. In a few lines:
(§1)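 Human transcription factors fused to GST were expressed in yeast, captured on glutathione beads, given DNA barcodes and pooled with a GST-only negative control. Pools were incubated with 200 nmole of a 16-mer random double-stranded DNA library in Tris/NaCl/DTT/glycerol buffer at room temperature for 30 min. They were then washed, crosslinked with 0.1% formaldehyde, proximity-ligated (BsaI/T4 ligase, 1 h, 37 °C), PCR-amplified and sequenced on an Illumina NextSeq500. Binding signal is each 6-mer's read frequency for a factor divided by its frequency for the GST control.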

In the next assay the target is ETV5 (Homo sapiens, UniProt P41161 1-510). As to conditions: protein: recombinant; tags: N-terminal GST; dsDNA, one strand shown. In a few lines:
as §1

Another assay addresses HSF1 (Homo sapiens, UniProt Q00613 1-529). Particulars: protein: recombinant; tags: N-terminal GST; chain copies: 3; dsDNA, one strand shown. In a few lines:
as §1

The target in another assay is T2, SPIC (Homo sapiens, UniProt Q8N5J4 1-248).
T2 sequence: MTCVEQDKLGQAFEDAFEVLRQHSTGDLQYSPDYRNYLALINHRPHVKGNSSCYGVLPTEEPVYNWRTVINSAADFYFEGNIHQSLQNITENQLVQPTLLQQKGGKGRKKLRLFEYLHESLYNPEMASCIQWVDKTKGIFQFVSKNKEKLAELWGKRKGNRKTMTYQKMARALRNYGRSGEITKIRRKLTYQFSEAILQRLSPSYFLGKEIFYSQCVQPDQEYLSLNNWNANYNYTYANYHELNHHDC
Particulars: protein: recombinant; tags: N-terminal GST; dsDNA, one strand shown. In a few lines:
as §1

For another assay, the target named is ELF4 (Homo sapiens, UniProt Q99607 1-663). As to conditions: protein: recombinant; tags: N-terminal GST; dsDNA, one strand shown. In a few lines: as §1
In another assay the target is T3, ELK4 (Homo sapiens, UniProt P28324-2 1-405).
T3 sequence: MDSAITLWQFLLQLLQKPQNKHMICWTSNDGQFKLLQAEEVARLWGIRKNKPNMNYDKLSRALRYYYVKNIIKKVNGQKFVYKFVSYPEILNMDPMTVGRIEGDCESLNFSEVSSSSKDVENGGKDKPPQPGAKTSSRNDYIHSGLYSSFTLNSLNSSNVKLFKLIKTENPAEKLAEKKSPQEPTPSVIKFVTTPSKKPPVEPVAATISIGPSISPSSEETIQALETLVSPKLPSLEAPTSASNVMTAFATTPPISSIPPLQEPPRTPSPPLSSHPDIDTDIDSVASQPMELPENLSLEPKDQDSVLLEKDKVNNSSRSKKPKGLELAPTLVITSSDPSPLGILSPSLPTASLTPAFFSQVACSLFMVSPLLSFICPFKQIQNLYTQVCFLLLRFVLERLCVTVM
Particulars: protein: recombinant; tags: N-terminal GST; dsDNA, one strand shown. In a few lines:
as §1

The next assay has as its target T4, ETV2 (Homo sapiens, UniProt O00321 1-342).
T4 sequence: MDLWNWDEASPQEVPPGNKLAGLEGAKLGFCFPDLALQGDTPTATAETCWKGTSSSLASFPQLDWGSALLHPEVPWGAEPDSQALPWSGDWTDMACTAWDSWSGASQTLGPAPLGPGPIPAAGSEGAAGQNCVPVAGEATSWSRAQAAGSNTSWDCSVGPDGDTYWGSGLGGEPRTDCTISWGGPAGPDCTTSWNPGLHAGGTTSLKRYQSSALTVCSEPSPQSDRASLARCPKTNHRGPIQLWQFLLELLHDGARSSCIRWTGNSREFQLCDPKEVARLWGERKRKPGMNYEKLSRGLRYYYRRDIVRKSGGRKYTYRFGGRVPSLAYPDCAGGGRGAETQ
As to conditions: protein: recombinant; tags: N-terminal GST; dsDNA, one strand shown. In a few lines: as §1

In a further assay the target is T5, ELF3 (Homo sapiens, UniProt P78545 1-371).
T5 sequence: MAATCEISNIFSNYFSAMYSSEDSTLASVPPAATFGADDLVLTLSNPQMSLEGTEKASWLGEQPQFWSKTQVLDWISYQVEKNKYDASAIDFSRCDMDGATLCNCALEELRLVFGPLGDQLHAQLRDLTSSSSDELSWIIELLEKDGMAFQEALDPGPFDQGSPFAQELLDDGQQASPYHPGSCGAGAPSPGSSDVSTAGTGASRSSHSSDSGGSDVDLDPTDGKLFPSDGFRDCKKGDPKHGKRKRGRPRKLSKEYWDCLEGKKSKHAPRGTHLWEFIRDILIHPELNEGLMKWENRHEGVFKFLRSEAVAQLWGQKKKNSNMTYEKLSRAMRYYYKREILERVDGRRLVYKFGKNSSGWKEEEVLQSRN
Particulars: protein: recombinant; tags: N-terminal GST; dsDNA, one strand shown. In a few lines:
as §1

The target of the next assay is CRX (Homo sapiens, UniProt O43186 1-299). As to conditions: protein: recombinant; tags: N-terminal GST; dsDNA, one strand shown. In a few lines:
as §1

The next assay concerns the target ETV1 (Homo sapiens, UniProt P50549 1-477). Particulars: protein: recombinant; tags: N-terminal GST; dsDNA, one strand shown. In a few lines: as §1

ELF4, sequence (Q99607 whole entry): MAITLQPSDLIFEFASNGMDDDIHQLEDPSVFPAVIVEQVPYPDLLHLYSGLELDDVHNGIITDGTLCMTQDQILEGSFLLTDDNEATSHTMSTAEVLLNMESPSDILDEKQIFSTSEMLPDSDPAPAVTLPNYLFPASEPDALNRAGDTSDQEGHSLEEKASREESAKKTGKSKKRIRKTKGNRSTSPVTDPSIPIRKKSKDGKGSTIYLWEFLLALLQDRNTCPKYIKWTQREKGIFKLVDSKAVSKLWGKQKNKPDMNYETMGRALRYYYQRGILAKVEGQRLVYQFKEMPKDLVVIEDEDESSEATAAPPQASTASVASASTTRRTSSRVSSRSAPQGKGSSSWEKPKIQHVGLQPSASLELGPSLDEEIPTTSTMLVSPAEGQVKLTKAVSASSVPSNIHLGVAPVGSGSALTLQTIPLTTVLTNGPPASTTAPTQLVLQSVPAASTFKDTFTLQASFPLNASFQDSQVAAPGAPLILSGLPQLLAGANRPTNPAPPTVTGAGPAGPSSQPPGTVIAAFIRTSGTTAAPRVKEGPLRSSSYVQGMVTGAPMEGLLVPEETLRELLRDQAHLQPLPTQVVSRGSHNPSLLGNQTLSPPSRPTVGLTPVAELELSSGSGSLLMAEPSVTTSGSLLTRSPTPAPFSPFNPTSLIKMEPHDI
ETV5, sequence (P41161 whole entry): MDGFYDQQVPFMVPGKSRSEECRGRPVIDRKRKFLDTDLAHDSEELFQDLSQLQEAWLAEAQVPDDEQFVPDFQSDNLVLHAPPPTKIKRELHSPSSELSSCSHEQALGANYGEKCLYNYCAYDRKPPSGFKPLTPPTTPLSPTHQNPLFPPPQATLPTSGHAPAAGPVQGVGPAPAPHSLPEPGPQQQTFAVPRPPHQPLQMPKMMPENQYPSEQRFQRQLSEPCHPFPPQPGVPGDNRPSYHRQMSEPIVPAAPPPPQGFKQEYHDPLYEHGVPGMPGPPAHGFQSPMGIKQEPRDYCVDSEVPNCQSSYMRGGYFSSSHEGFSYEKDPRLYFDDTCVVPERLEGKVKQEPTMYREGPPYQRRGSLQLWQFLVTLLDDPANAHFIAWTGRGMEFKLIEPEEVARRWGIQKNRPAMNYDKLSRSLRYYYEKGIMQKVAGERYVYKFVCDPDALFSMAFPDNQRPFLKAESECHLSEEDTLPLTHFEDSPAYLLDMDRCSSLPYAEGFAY
CRX, sequence (O43186 whole entry): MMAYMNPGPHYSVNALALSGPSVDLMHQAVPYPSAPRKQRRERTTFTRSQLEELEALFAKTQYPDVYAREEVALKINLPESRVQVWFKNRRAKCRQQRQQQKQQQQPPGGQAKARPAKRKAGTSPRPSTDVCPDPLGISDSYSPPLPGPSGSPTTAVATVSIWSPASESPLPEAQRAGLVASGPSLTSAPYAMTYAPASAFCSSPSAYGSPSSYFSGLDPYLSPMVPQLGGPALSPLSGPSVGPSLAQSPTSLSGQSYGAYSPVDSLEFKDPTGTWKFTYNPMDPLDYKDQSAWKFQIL
HSF1, sequence (Q00613 whole entry): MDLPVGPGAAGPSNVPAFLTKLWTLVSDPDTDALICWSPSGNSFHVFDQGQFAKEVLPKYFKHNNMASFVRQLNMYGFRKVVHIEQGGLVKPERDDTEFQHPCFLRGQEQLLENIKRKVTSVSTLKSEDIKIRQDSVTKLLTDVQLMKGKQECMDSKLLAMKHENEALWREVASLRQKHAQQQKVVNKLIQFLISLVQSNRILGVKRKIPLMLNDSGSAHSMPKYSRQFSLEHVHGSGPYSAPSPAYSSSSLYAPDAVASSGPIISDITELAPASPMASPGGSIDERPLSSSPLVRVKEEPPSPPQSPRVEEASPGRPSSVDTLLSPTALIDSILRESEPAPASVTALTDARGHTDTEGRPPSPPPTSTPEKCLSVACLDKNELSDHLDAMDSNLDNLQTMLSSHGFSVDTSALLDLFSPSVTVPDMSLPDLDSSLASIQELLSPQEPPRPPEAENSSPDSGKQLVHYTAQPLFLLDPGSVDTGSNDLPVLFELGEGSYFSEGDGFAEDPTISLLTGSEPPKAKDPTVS
ETV1, sequence (P50549 whole entry): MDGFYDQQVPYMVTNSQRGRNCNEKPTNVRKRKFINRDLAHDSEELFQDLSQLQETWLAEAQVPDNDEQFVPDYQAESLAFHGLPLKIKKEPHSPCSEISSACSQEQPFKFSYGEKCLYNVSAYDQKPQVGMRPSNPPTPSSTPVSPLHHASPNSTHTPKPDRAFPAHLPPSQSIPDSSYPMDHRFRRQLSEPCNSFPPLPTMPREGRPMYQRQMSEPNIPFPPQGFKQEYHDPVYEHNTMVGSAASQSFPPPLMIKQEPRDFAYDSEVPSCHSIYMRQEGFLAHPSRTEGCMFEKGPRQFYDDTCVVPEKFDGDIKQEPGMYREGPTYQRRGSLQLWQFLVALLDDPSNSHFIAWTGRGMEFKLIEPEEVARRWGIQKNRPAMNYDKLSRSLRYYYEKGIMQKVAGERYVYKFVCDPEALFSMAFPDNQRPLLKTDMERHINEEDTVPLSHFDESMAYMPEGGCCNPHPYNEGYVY

With ACAAAT, the binding signal with FEV is 1.16 fold enrichment (6-mer frequency, TF over GST control); with ETV5, 1.16 fold enrichment (6-mer frequency, TF over GST control); in the assay with HSF1, 1.17 fold enrichment (6-mer frequency, TF over GST control); in the assay with SPIC, 1.12 fold enrichment (6-mer frequency, TF over GST control); with ELF4, 1.18 fold enrichment (6-mer frequency, TF over GST control); in the assay with ELK4, 1.04 fold enrichment (6-mer frequency, TF over GST control). In addition, the binding signal was 1.16 fold enrichment (6-mer frequency, TF over GST control) in the assay with ETV2; 1.22 fold enrichment (6-mer frequency, TF over GST control) with ELF3; 1.29 fold enrichment (6-mer frequency, TF over GST control) in the assay with CRX; 1.15 fold enrichment (6-mer frequency, TF over GST control) with ETV1.

With CTCGCA, the binding signal is 1.32 fold enrichment (6-mer frequency, TF over GST control) in the assay with FEV; 1.19 fold enrichment (6-mer frequency, TF over GST control) in the assay with ETV5; 1.61 fold enrichment (6-mer frequency, TF over GST control) with HSF1; 1.43 fold enrichment (6-mer frequency, TF over GST control) with SPIC; 1.26 fold enrichment (6-mer frequency, TF over GST control) with ELF4; 1.29 fold enrichment (6-mer frequency, TF over GST control) with ELK4. The binding signal with ETV2 was 1.34 fold enrichment (6-mer frequency, TF over GST control); in the assay with ELF3 it was 1.26 fold enrichment (6-mer frequency, TF over GST control); with CRX, 1.2 fold enrichment (6-mer frequency, TF over GST control); with ETV1, 1.26 fold enrichment (6-mer frequency, TF over GST control).

Consider TATAAT, for which the binding signal is 1.16 fold enrichment (6-mer frequency, TF over GST control) in the assay with FEV; 1.17 fold enrichment (6-mer frequency, TF over GST control) in the assay with ETV5; 1.82 fold enrichment (6-mer frequency, TF over GST control) with HSF1; 1.1 fold enrichment (6-mer frequency, TF over GST control) with SPIC; 1.13 fold enrichment (6-mer frequency, TF over GST control) with ELF4; 1.25 fold enrichment (6-mer frequency, TF over GST control) with ELK4. Further, the binding signal with ETV2 was 1.3 fold enrichment (6-mer frequency, TF over GST control); with ELF3, 1.27 fold enrichment (6-mer frequency, TF over GST control); with CRX, 2.69 fold enrichment (6-mer frequency, TF over GST control); with ETV1, 1.15 fold enrichment (6-mer frequency, TF over GST control).

In the case of TCCCAT, the binding signal is 1.32 fold enrichment (6-mer frequency, TF over GST control) with FEV; 1.34 fold enrichment (6-mer frequency, TF over GST control) with ETV5; 1.21 fold enrichment (6-mer frequency, TF over GST control) with HSF1; 1.45 fold enrichment (6-mer frequency, TF over GST control) with SPIC; 1.29 fold enrichment (6-mer frequency, TF over GST control) with ELF4; 1.27 fold enrichment (6-mer frequency, TF over GST control) with ELK4. Further, the binding signal in the assay with ETV2 was 1.41 fold enrichment (6-mer frequency, TF over GST control); with ELF3 it was 1.44 fold enrichment (6-mer frequency, TF over GST control); with CRX it was 1.43 fold enrichment (6-mer frequency, TF over GST control); in the assay with ETV1, 1.37 fold enrichment (6-mer frequency, TF over GST control).

Regarding TTTTGT, the binding signal in the assay with FEV is 1.33 fold enrichment (6-mer frequency, TF over GST control); with ETV5, 1.31 fold enrichment (6-mer frequency, TF over GST control); in the assay with HSF1 it was 1.27 fold enrichment (6-mer frequency, TF over GST control); in the assay with SPIC it was 1.2 fold enrichment (6-mer frequency, TF over GST control); with ELF4 it was 1.41 fold enrichment (6-mer frequency, TF over GST control); with ELK4, 1.36 fold enrichment (6-mer frequency, TF over GST control). The binding signal with ETV2 is 1.28 fold enrichment (6-mer frequency, TF over GST control); in the assay with ELF3, 1.43 fold enrichment (6-mer frequency, TF over GST control); in the assay with CRX, 1.42 fold enrichment (6-mer frequency, TF over GST control); with ETV1 it was 1.32 fold enrichment (6-mer frequency, TF over GST control).

With TATCAC, the binding signal with FEV was 1.21 fold enrichment (6-mer frequency, TF over GST control); with ETV5 it was 1.24 fold enrichment (6-mer frequency, TF over GST control); with HSF1, 1.14 fold enrichment (6-mer frequency, TF over GST control); with SPIC it was 1.17 fold enrichment (6-mer frequency, TF over GST control); in the assay with ELF4, 1.24 fold enrichment (6-mer frequency, TF over GST control); with ELK4 it was 1.18 fold enrichment (6-mer frequency, TF over GST control). Besides, the binding signal in the assay with ETV2 is 1.34 fold enrichment (6-mer frequency, TF over GST control); in the assay with ELF3, 1.25 fold enrichment (6-mer frequency, TF over GST control); with CRX it was 1.35 fold enrichment (6-mer frequency, TF over GST control); with ETV1, 1.17 fold enrichment (6-mer frequency, TF over GST control).

For GGTATT, the binding signal with FEV is 1.1 fold enrichment (6-mer frequency, TF over GST control); with ETV5, 1.16 fold enrichment (6-mer frequency, TF over GST control); in the assay with HSF1, 1.39 fold enrichment (6-mer frequency, TF over GST control); with SPIC it was 1.14 fold enrichment (6-mer frequency, TF over GST control); with ELF4, 1.12 fold enrichment (6-mer frequency, TF over GST control); in the assay with ELK4 it was 1.14 fold enrichment (6-mer frequency, TF over GST control). For the same sequence, the binding signal is 1.12 fold enrichment (6-mer frequency, TF over GST control) in the assay with ETV2; 1.1 fold enrichment (6-mer frequency, TF over GST control) with ELF3; 1.66 fold enrichment (6-mer frequency, TF over GST control) with CRX; 1.16 fold enrichment (6-mer frequency, TF over GST control) with ETV1.
